Sampled rows, rich in hits. Any-hit rate of the full collection: about 2.4%.
D2 ag-1: activates the human D2 dopamine receptor; 0.53% of 340,000 active; P14416; HEK293 T-REx D2 cells, calcium flux agonist mode; activation, % at 2 µM; AID 485358;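 active means activation over 3 SD above normal in the single-dose calcium agonist read, cut at about 30% in these data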; further: 0% is about no effect
Target sequence (P14416 whole entry, looked up): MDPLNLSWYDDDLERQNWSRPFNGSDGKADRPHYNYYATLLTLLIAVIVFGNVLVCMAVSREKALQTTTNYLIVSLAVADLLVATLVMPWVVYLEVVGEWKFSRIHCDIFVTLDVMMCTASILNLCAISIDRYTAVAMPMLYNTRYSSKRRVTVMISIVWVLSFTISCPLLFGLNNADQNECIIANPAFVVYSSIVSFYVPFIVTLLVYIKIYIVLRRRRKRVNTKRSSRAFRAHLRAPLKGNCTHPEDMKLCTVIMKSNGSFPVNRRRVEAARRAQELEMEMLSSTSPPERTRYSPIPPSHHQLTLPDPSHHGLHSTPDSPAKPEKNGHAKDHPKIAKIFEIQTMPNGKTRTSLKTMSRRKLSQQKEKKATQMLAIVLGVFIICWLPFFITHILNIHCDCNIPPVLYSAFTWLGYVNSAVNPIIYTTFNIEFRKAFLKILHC
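Calcium-flux readout, 1 cycle/sec over 180 s following compound pin transfer, in inducible HEK293 Trex D2 cells (force-coupled); dopamine controls included. Positive calcium responses during this window marked compounds as potential agonists.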
D2 PAM-1: positive allosteric modulators of human D2 dopamine receptor; AID 485347; HEK293 T-REx D2, calcium flux, EC20 dopamine potentiation; P14416; potentiation, % at 10 µM; 0.34% of 340,000 active;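 active means potentiation over 3 SD above the plate norm, cut at about 30% in these data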; further: 0% is about no effect
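Using a no-wash calcium dye in inducible, force-coupled HEK293 Trex cells expressing D2, we tracked fluorescence each second for 180 s after compound, then for 180 s after EC20 dopamine to detect augmented signalling.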
D2 antagonist: D2 dopamine receptor (human) antagonism. HEK293 TREx D2 cells, calcium flux, dopamine EC80. 2% of 340,000 active. AID 485344. inhibition, % at 10 µM; in the data active means inhibition above about 30%; inactive means below that, where a call was filed; further: 0% is about no effect
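Antagonism is scored as inhibition of an EC80 dopamine-evoked calcium signal in a force-coupled, tetracycline-inducible HEK293 T-REx D2 line, with compound present 180 s before agonist.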
D2 ag-2: activates the human D2 dopamine receptor; activation, % (test concentration not listed); P14416; DiscoveRx PathHunter D2 beta-arrestin, luminescence, 90 min; 100% = 57 uM dopamine signal; AID 624465; 0.084% of 360,000 active; in the data active means activation above about 40%
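Agonist mode: compounds alone added to overnight-plated D2 PathHunter cells for 90 min at 37 C, with 57 uM final dopamine (EC100) defining full response. Beta-arrestin recruitment detected by chemiluminescent reagent, read after 1 h at ambient temperature.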
D2 PAM-2: positive allosteric modulators of human D2 dopamine receptor | P14416 | DiscoveRx D2 beta-arrestin cells, luminescence, 90 min; 100% = 57 uM dopamine signal | potentiation, % (concentration not given with the values) | 0.23% of 360,000 active; in the data active means potentiation above about 50%
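PathHunter beta-arrestin assay in DiscoveRx D2 cells. Compounds were added with an EC20 of dopamine (50 nM final) for 90 min at 37 deg C. Luminescence was read 1 h after detection reagent, with 57 uM dopamine as the EC100 control.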
Starred values were filed as active, the others as inactive; ? = inconclusive; · = not tested or not shown.

SMILES	D2 ag-1	D2 PAM-1	D2 antagonist	D2 ag-2	D2 PAM-2
Cc1ccc(Nc2sc(C(=O)c3ccccc3)c(N)c2S(=O)(=O)c2ccccc2)c(C)c1	-1	8	·	·	·
O=C(CSc1cccc(C(F)(F)F)c1)Nc1ccc(Cl)cc1Cl	0	-9	49*	1	9
CC1CCc2onc(C(=O)N3CCN(c4ccc(F)cc4)CC3)c2C1 (stereo unspecified)	-3	2	·	·	·
COc1cc(-c2nc(C(=O)NC3CCN(Cc4ccccc4)CC3)cc3c2[nH]c2ccccc23)cc(OC)c1OC	0	-24	74*	-6	-90
CS(=O)(=O)N1CCC(C(=O)Nc2ccc(OCc3ccccc3)cc2)CC1	1	8	45*	-1	-1
Cc1cccc(CCNC(=O)C2CCC(CNS(=O)(=O)c3c(C)cc(C)cc3C)CC2)c1 (stereo unspecified)	2	5	·	·	·
COc1cccc(Cn2cnc3c(N)c(C)c(C)cc32)c1	2	-2	-8	-2	-1
Cc1ccc(/C=N/n2cnc3sc(C)c(C)c3c2=O)o1	0	47*	-4	-2	-5
CC(=O)Nc1ccc(NC(=O)CSCCc2ccccn2)cc1	0	34*	-10	-1	-12
COc1ccccc1N1CCN(CCC(=O)Nc2cccc(Cl)c2)CC1	36*	-39	96*	-2	-26
CCC(Sc1nc2nccnc2c(=O)n1Cc1ccc(Cl)cc1)C(=O)NC1CCCCC1 (stereo unspecified)	0	4	·	·	·
COc1ccc(CC2(CO)CCN(Cc3ccncc3)CC2)cc1	2	-6	7	-5	3
CN1CCN(c2ccc(NS(=O)(=O)c3ccc(Cl)cc3)cn2)CC1	-1	-5	33*	-2	-8
CCn1cc(-c2nnnn2-c2ccc(Cl)cc2)c(=O)c2ccccc21	0	38*	-13	1	5
COc1cccc(Cc2nc3ccccc3nc2SCC(=O)N2CCCc3ccccc32)c1	27	12	·	·	·
COc1ccc(S(=O)(=O)N2CCCCCC2)cc1C(=O)N(C)Cc1c(F)cccc1Cl	0	17	-16	1	0
CCOc1ccc(C(=O)Nc2ccccc2NC(C)=O)cc1OCC	-2	-37	103*	0	-9
CCn1nc(C)c2c(-c3ccccc3)cc(=O)n(C(C)C(=O)NCc3ccc(C)cc3)c21 (stereo unspecified)	0	·	·	·	·
COc1ccccc1-c1cc(C(=O)N/N=C/c2cccs2)c2ccccc2n1	-1	-23	72*	-1	-32
CSc1ccc(/C=N/n2c(C)nnc2C)cc1	2	1	35*	-2	0
COc1ccc(NC(=O)c2noc3c2CCCC3)cc1Cl	1	6	·	·	·
O=C(CCNS(=O)(=O)c1ccc(OC(F)(F)F)cc1)NCCc1c[nH]c2ccccc12	0	3	40*	7	7
CCC1CCC(N2CCN(c3ccccc3F)CC2)CC1 (stereo unspecified)	18	-24	37*	5	1
c1ccc(-c2csc3ncnc(N4CCN(Cc5ccc6c(c5)OCO6)CC4)c23)cc1	0	-14	-6	-2	-19
O=C(NCCc1csc2nc(-c3cccc(F)c3)nn12)c1ccc(Br)o1	-1	7	·	·	·
SMILES	D2 ag-1	D2 PAM-1	D2 antagonist	D2 ag-2	D2 PAM-2
CCCCCOc1ccccc1CN1C(=O)C(=O)c2cc(C)ccc21	-1	15	·	·	·
COc1ccc(CN2CCC(n3nccc3NC(=O)c3ccc4c(c3)OCO4)CC2)cc1C	1	-12	45*	2	-32
CC(C)Oc1ccc(CNC(=O)C(C)n2ccc3cc(S(=O)(=O)N4CCCCCC4)ccc32)cc1 (stereo unspecified)	0	-1	·	·	·
CCOc1ccc(-c2oc3cc(Cl)ccc3c(=O)c2O)cc1OC	15	-14	·	·	·
Cc1cc(N(C)Cc2ccccc2)n2nc(-c3ccc(C(C)(C)C)cc3)nc2n1	0	0	·	·	·
COc1ccccc1C(=O)NCCC(=O)NCCC12CC3CC(CC(C3)C1)C2	-1	-6	0	-4	-8
COc1ccc(N2CCN(CC(=O)N3N=CCC3c3ccccc3)CC2)cc1 (stereo unspecified)	0	-3	13	0	-3
Cc1ccc(S(=O)(=O)/N=C2/C=C(C3C(=O)CC(C)(C)CC3=O)C(=O)c3ccccc32)cc1	0	0	6	10	110*
CC1(C)CC(=O)C(C(C2=C(O)CC(C)(C)CC2=O)c2ccc([N+](=O)[O-])cc2)C(=O)C1 (stereo unspecified)	0	3	33*	0	-8
COc1ccc(OC)c(NC(=O)NCCN2CCN(c3ccccc3)CC2)c1	0	16	-5	1	-17
Cc1ccc(S(=O)(=O)Nc2ccc3c(c2)C(=O)c2ccccc2-3)cc1	·	·	·	-7	-6
CCN(CC)S(=O)(=O)c1ccc(C)c(C)c1	-1	-7	-15	-2	-9
CC1=Nc2ccccc2/C1=C/c1nc(-c2ccc(C)s2)oc1O	·	·	·	-5	-10
Cc1c(C(=O)N2CCCC2)oc2c1-c1nn(CC(=O)NCCCN3CCCCC3)cc1CC2	-1	-6	37*	1	-30
CCCOc1ccc(C(=O)NNC(=S)NC(C)=O)cc1	·	5	·	-6	-24
Cc1ccc(C)c(Cn2nc3c4ccccc4n(Cc4ccccc4)cc-3c2=O)c1	0	5	30*	-4	-6
COc1ccccc1C(=O)Nc1ccnn1C1CCN(Cc2cc(C)c(C)cc2C)CC1	0	-23	53*	-6	-36
CC(=O)C1=C(C)NC(C)=C(C(C)=O)C1c1ccccc1	0	4	-1	41*	8
Cc1cc(C)c(NC(=O)CSC2=Nc3ccccc3C3=NC(CC(=O)NCc4cccs4)C(=O)N23)c(C)c1 (stereo unspecified)	-1	1	·	·	·
O=C(Cn1c(=O)n(-c2ccc(Cl)cc2)c(=O)c2sc3ccccc3c21)NC1CCCCC1	1	0	·	·	·
CC(=O)c1cccc(NC(=O)c2ccc(C)c(S(=O)(=O)N3CCOCC3)c2)c1	1	9	50*	-1	-3
COc1ccc(Cn2c(-c3ccc(C)cc3)nc3c(c(=O)c4ccccc4n3C)c2=O)cc1	0	-3	37*	-3	-12
COC(=O)c1ccc(O)cc1	-1	-1	-9	0	0
Nc1cccc(C(=O)OCC(=O)Nc2cccc3c2C(=O)c2ccccc2C3=O)c1	1	0	-2	?	60*
Cc1cc(C)c(C#N)c(SCc2ccccc2C)n1	-2	11	34*	-1	-7
SMILES	D2 ag-1	D2 PAM-1	D2 antagonist	D2 ag-2	D2 PAM-2
CCOc1ccccc1OCCCNCc1ccco1	0	-25	31*	-4	-15
CC(C)CC(=O)N1CCC(N2CCN(c3ccccc3)CC2)CC1	0	6	-6	?	?
O=C(Nc1nc2ccccc2n1CCN1CCCCC1)C1CCCCC1	-1	-19	42*	-1	-10
N/C(=N\OC(=O)c1cccc(Br)c1)c1ccccc1	-1	-6	7	11	?
COc1ccc(-c2nc(NC(=O)c3[nH]c(C)c(C(C)=O)c3C)sc2C)cc1	1	31*	-4	2	0
Cc1cc(C(=O)CSc2nnc(N)s2)c(C)n1CCc1ccc(Cl)cc1	0	5	-20	-1	11
